Bioassay records as filed in PubChem BioAssay.
D3 ag = D3 dopamine receptor (human) agonism; P35462; D3R DiscoveRx beta-arrestin cells, luminescence, 90 min; max activation, %; 0.58% of 410,000 active; in the data active means max activation above about 30%
Target sequence (P35462 whole entry, looked up): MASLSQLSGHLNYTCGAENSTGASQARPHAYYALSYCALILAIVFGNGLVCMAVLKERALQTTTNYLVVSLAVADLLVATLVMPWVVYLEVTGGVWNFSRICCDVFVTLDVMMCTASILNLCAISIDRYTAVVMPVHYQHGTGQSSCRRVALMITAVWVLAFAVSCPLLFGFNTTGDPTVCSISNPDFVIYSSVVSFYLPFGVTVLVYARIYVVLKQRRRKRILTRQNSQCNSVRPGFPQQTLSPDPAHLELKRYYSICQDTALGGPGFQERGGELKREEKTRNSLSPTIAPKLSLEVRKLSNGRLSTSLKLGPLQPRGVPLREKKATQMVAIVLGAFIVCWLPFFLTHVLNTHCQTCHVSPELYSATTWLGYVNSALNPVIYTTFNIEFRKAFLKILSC
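Agonist-mode cell screen: cells plated at 1500/well and incubated overnight at 37 °C, then exposed to library compounds for 90 min at 37 °C. Detection reagent was added for 30–60 min at room temperature, and luminescence was read.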
Giardia killer = Giardia lamblia killing; Giardia lamblia trophozoite viability; activity change, % at 7.66 µM, hits read low; 0.15% of 340,000 active; in the data active means activity change below about -80%; inconclusive means between about -30% and that limit;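 further: parasites exposed to compound for two days anaerobically before the ATP read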
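Viability, read as ATP luminescence: trophozoites at 100 cells/well, compound added, 48 hrs anaerobic at 37 deg C, then 15-30 min room-temperature development before reading.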
D3 antag = D3 dopamine receptor (human) antagonism | max response, negative = inhibition, % | P35462 | D3R cells, DiscoveRx beta-arrestin luminescence, antagonist mode; active compounds read low | 2.5% of 360,000 active; in the data active means max response below about -50%; inconclusive means no clear call, values can overlap the other calls
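Cells expressing the human receptor were seeded at 1500 cells/well, incubated overnight at 37 degrees C in 5% CO2, then exposed to library compounds with dopamine controls for 90 minutes at 37 degrees C before luminescent detection.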
B2AR arrestin = beta2AR (human) beta-arrestin recruitment activity; P07550; 0.02% of 330,000 active; AID 492947; beta-arrestin recruitment to beta2AR, cell-based reporter; Potency, µM (series often up to 46.1 µM), most hits filed as activators; active means well fitted activation curve with a large enough effect; inconclusive means small, poorly fitted or top-dose-only effect; further: nearly all actives have a fitted effect of over 65% in size
Numbers stand for hits. Only some compounds are listed: those with a hit (about 2.8% of all), similar ones and a draw of the others.

NS(=O)(=O)c1ccc(NC(=O)CN2CCN(c3ccc(F)cc3)CC2)cc1 was read as D3 ag inactive.
`O=C(O)c1cccc(S(=O)(=O)Nc2ccc3[nH]c(=O)[nH]c3c2)c1` gave D3 ag inactive, Giardia killer inactive, D3 antag inactive and B2AR arrestin inactive.
COc1cc(/C=N/n2c(-c3cc(C)[nH]n3)n[nH]c2=S)ccc1O was read as D3 ag inactive, Giardia killer inactive, D3 antag inconclusive and B2AR arrestin inactive.
`O=C1NC[C@@H](CCCCN2C[C@H](Cc3ccc(O)cc3)N(CCc3ccccc3)C(=O)C2=O)N(Cc2ccccc2)C1=O` gave D3 ag inactive and D3 antag inactive.
`COc1ccc(NC(=O)CC2C(=O)N(c3ccc(F)cc3)C(=O)N2Cc2ccco2)cc1` (stereo unspecified) gave D3 ag inactive.
O=C(NC1CC2CCCC(C1)N2Cc1ccccc1)c1cccc(Cl)c1 (stereo unspecified) was read as D3 ag inactive, Giardia killer inactive, D3 antag -76 and B2AR arrestin inactive.
For CC(C)(C)c1ccc(OCCSc2nc(-c3cccs3)nc3cc(=O)[nH]n23)cc1 the results were D3 ag 37.
For O=C(c1ccco1)[C@@H]1[C@@H]2C(=O)N(c3ccc(Br)cc3)C(=O)[C@@H]2C2c3ccccc3C=CN21 (stereo partly specified) the results were D3 ag inactive, Giardia killer inactive, D3 antag -57 and B2AR arrestin inactive.
Cc1nn(CC(=O)NCc2cccc(Br)c2)c(=O)c2c1sc1ccccc12 was read as D3 ag inactive.
For ON=C1c2ccccc2-c2ccc(F)cc21 the results were D3 ag inactive, Giardia killer inactive and D3 antag inactive.
For N#Cc1ccc(S(=O)(=O)N2CCN(c3nc(-c4cccs4)nc4ccccc34)CC2)cc1 the results were Giardia killer inactive.
Screening NCC[C@H](O)C(=O)N[C@@H]1C[C@H](N)[C@@H](O[C@H]2O[C@H](CN)CC[C@H]2N)[C@H](O)[C@H]1O[C@H]1O[C@H](CO)[C@@H](O)[C@H](N)[C@H]1O returned D3 ag inactive.
S=c1[nH]nc(-c2cccnc2)n1/N=C/c1ccco1 was read as D3 ag inactive, Giardia killer inactive, D3 antag -50 and B2AR arrestin inactive.
O=C(COC(=O)c1ccccc1)Nc1ncc([N+](=O)[O-])s1 was read as D3 ag inactive, Giardia killer inconclusive, D3 antag inactive and B2AR arrestin inactive.
CS(=O)(=O)c1nc(-c2ccccc2)cc(C(F)(F)F)n1 was read as D3 ag inactive, Giardia killer inactive, D3 antag -120.0 and B2AR arrestin inactive.
Screening CC(C)=CCC[C@](C)(OC1OC(COC2OCC(O)C(O)C2O)C(O)C(O)C1O)C1CC[C@]2(C)C1C(O)CC1[C@@]3(C)CCC(O[C@@H]4O[C@H](CO)C(O)C(O)C4O[C@@H]4OC(CO)C(O)C(O)C4O)C(C)(C)C3CC[C@]12C (stereo partly specified) returned D3 ag inactive, Giardia killer inactive, D3 antag inactive and B2AR arrestin inactive.
O=C(CNC(=O)C(c1ccccc1)c1ccccc1)N/N=C/c1ccc(O)cc1O was read as D3 ag 32.5, Giardia killer inactive, D3 antag inactive and B2AR arrestin inactive.
Screening COc1ccc(CCNc2nc(SCc3ccc(F)cc3)nc3ccccc23)cc1OC returned D3 ag inactive.
`COc1cc(OC)c2c(c1C(CCN1CCCC1)c1ccc(N(C)C)cc1)OC(=O)CC2c1ccc(N(C)C)cc1` (stereo unspecified) gave Giardia killer inactive.
For CCc1nnc(NC(=O)c2nc(S(=O)(=O)Cc3ccccc3)ncc2Cl)s1 the results were D3 ag inactive, Giardia killer inactive, D3 antag inactive and B2AR arrestin inactive.
For O=C(CN1CCCCCC1)Nc1cccc(Br)c1 the results were D3 ag inactive, Giardia killer inactive, D3 antag inactive and B2AR arrestin inactive.
Screening C(=C\c1ccccc1)/CN1CCN(C(c2ccccc2)c2nnnn2-c2ccc3c(c2)OCCO3)CC1 (stereo unspecified) returned D3 ag inactive and D3 antag -75.
`CCOc1ccc(/C=C/c2nc(C#N)c(NCc3ccc(OC)cc3)o2)cc1` gave D3 ag inactive.
For O=C(O)c1cccc(S(=O)(=O)Nc2ccc3oc(=O)sc3c2)c1 the results were D3 ag inactive, Giardia killer inactive, D3 antag -87.5 and B2AR arrestin inactive.
`Cc1ccc(C(c2nnnn2Cc2cccs2)N2CCN(C(=O)c3ccco3)CC2)cc1` (stereo unspecified) gave D3 ag inactive, Giardia killer inactive, D3 antag -51.7 and B2AR arrestin inactive.
CCOC(CNC(=O)c1ccc(N2CCc3ccccc32)c([N+](=O)[O-])c1)OCC was read as D3 ag inactive, Giardia killer inactive, D3 antag -67 and B2AR arrestin inactive.
Screening O=C(Nc1cccc(OC(F)(F)F)c1)C1Cc2c(-c3ccc4c(c3)OCO4)ccnc2O1 (stereo unspecified) returned D3 ag inactive and D3 antag -55.
`CCN(CC)CC#CCC(O)(c1ccccc1)c1ccccc1` gave D3 ag inactive, Giardia killer inactive, D3 antag -79 and B2AR arrestin inactive.
`O=C(c1ccco1)N(CCC(c1ccccc1)c1ccco1)Cc1ccc(F)cc1` (stereo unspecified) gave D3 ag inactive, Giardia killer inactive, D3 antag inactive and B2AR arrestin inactive.
`CCOc1ccc(CCNC(=O)C2CCN(c3ncnc4c3nc3n4CCCCC3)CC2)cc1` gave D3 ag 66.4.
For Cc1ccc(C)c(N=Nc2ccc(O)c3ncccc23)c1 the results were D3 ag inactive, Giardia killer inactive, D3 antag inconclusive and B2AR arrestin inactive.
Screening O=C(C[C@H]1C/C=C\C[C@H](NC(=O)OCC2c3ccccc3-c3ccccc32)C(=O)OC[C@H](Cc2ccccc2)NC1=O)N[C@H](CO)Cc1ccccc1 returned D3 ag inactive, Giardia killer inactive, D3 antag -51.4 and B2AR arrestin inactive.
`CC(C)(C)OC(=O)CNC(=O)c1[nH]cnc1C(=O)NCCCCCNC(=O)OC(C)(C)C` gave D3 ag 55, Giardia killer inactive, D3 antag inactive and B2AR arrestin inactive.
Screening Cc1c(C)c2c(cc(C)c3c(-c4ccc(Br)cc4)coc32)oc1=O returned D3 ag inactive.
For O=C(CN1CCC(n2nnc3cc(F)ccc32)CC1)NCCc1ccccc1 the results were D3 ag inactive, Giardia killer inactive, D3 antag inactive and B2AR arrestin inactive.
For COc1ccc(C(CNC(=O)c2ccc(S(=O)(=O)N3CC(C)CC(C)C3)cc2)N(C)C)cc1 (stereo unspecified) the results were D3 ag inactive, Giardia killer inactive, D3 antag -63 and B2AR arrestin inactive.
`CC(C)C[C@@H](COc1ccccc1)N1CCN(CCc2ccccc2)CCC1=O` gave D3 ag inactive, Giardia killer inactive, D3 antag inconclusive and B2AR arrestin inactive.
Screening Cc1ccnc(NC(=O)Nc2ccc(Br)cc2Cl)c1 returned D3 ag inactive, Giardia killer inactive, D3 antag -54 and B2AR arrestin inactive.
For CC(=O)N1CCN(c2ccc(NC(=O)COc3ccc(Cl)cc3Cl)cc2)CC1 the results were D3 ag inactive, Giardia killer inactive, D3 antag inactive and B2AR arrestin inactive.
For CC(=O)c1coc2ccc(OCCN3CCCCC3)cc12 the results were D3 ag inactive, Giardia killer inactive, D3 antag -84 and B2AR arrestin inactive.
For CCCCn1nnnc1C(C1CC1)N1CCN(C/C=C/c2ccccc2)CC1 (stereo unspecified) the results were D3 ag inactive and D3 antag -137.
